Tests used:
[1] = biological target: Serine/threonine-protein kinase pim-2 (Homo sapiens) (UniProt Q9P1W9); details: at 1 µM;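 further: each value is a mean of the inhibition measurements against the kinase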
[2] = biological target: Serine/threonine-protein kinase pim-3 (Homo sapiens) (UniProt Q86V86); details: at 0.1 µM
[3] = biological target: Serine/threonine-protein kinase pim-3 (Homo sapiens) (UniProt Q86V86); details: at 1 µM
[4] = biological target: T1, MAP kinase-activated protein kinase 5 (Homo sapiens) (UniProt Q8IW41); details: at 0.1 µM
T1 sequence (whole entry): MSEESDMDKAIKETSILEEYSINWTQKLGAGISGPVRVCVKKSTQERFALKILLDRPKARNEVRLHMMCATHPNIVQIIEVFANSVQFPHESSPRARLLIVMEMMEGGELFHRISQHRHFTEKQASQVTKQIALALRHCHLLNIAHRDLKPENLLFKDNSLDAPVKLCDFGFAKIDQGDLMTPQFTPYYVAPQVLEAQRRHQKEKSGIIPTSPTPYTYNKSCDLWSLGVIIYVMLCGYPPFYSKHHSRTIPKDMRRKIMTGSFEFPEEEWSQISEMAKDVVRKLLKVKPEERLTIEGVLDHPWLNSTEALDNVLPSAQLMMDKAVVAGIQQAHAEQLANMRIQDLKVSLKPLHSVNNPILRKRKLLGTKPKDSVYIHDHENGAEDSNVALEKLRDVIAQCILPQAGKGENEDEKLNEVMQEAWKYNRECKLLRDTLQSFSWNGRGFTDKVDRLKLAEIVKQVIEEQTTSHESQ

[5] = biological target: T1, MAP kinase-activated protein kinase 5 (Homo sapiens); details: at 1 µM
[6] = biological target: Serine/threonine-protein kinase SIK1 (Homo sapiens) (UniProt P57059); details: at 0.1 µM
Chain of Serine/threonine-protein kinase SIK1 (Homo sapiens) (P57059 whole entry): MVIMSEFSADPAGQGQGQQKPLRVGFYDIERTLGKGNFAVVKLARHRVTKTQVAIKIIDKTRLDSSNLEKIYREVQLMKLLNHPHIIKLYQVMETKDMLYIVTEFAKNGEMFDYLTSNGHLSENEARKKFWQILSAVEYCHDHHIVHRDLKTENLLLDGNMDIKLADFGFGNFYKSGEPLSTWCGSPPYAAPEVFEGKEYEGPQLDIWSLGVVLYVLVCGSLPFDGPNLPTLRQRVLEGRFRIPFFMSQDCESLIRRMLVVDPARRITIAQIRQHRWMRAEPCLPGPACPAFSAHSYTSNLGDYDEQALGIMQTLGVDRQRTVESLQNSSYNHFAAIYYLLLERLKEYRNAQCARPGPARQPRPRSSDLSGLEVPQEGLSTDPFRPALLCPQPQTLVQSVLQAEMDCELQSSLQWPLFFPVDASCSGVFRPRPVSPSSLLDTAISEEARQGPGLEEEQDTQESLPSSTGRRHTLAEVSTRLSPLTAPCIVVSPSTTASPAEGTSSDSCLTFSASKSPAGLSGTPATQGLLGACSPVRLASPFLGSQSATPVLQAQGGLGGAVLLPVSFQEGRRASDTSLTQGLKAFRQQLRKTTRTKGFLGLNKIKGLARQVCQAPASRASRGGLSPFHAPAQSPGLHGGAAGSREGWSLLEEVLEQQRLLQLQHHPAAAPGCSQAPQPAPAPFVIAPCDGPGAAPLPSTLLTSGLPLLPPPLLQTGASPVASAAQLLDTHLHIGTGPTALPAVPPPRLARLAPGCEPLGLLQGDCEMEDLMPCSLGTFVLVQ

[7] = biological target: Serine/threonine-protein kinase SIK1 (Homo sapiens) (UniProt P57059); details: at 1 µM
[8] = biological target: Serine/threonine-protein kinase SIK2 (Homo sapiens) (UniProt Q9H0K1); details: at 0.1 µM
Chain of Serine/threonine-protein kinase SIK2 (Homo sapiens) (Q9H0K1 whole entry, looked up): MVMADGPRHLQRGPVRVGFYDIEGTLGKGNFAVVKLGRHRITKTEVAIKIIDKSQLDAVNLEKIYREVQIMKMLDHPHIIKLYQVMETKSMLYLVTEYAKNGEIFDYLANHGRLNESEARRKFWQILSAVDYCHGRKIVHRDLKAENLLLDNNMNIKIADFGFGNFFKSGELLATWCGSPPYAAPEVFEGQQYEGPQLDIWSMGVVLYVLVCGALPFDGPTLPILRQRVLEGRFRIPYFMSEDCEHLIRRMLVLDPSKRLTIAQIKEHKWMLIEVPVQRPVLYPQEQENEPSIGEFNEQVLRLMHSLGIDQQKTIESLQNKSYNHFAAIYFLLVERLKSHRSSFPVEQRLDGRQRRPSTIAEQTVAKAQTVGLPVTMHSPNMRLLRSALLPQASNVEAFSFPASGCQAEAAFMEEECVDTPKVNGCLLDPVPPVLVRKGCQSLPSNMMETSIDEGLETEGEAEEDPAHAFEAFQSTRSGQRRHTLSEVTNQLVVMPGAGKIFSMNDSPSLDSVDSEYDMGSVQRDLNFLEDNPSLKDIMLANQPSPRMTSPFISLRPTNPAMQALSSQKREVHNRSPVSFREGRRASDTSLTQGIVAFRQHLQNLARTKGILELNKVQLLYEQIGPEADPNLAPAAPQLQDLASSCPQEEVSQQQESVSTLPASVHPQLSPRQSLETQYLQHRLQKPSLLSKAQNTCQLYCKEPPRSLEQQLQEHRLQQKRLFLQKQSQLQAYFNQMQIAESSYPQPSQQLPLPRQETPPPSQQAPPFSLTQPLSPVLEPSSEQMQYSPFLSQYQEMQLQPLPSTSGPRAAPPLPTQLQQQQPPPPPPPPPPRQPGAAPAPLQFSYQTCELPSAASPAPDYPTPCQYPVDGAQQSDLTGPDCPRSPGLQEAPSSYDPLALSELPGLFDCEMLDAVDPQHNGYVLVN

[9] = biological target: Serine/threonine-protein kinase SIK2 (Homo sapiens) (UniProt Q9H0K1); details: at 1 µM
[10] = biological target: T2, Serine/threonine-protein kinase TBK1 (Homo sapiens) (UniProt Q9UHD2); details: at 0.1 µM
T2 sequence (whole entry): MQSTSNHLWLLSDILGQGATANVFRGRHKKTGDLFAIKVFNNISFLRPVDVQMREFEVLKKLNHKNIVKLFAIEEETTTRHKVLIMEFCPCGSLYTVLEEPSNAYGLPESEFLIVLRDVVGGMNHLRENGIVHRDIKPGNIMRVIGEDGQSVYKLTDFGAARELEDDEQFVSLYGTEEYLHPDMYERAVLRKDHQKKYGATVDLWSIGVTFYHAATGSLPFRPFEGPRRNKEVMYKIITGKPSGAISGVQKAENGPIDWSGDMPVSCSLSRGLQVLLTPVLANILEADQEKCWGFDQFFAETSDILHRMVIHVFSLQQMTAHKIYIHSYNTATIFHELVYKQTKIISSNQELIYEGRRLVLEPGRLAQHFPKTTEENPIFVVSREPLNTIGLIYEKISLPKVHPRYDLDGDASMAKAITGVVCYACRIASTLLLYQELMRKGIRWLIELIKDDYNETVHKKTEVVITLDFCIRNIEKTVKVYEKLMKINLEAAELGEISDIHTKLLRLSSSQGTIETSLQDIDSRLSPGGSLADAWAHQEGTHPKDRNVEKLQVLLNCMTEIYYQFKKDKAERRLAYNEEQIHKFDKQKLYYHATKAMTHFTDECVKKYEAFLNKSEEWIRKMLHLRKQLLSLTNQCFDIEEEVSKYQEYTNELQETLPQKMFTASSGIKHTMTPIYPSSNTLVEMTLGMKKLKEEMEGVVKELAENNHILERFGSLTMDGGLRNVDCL

[11] = biological target: T2, Serine/threonine-protein kinase TBK1 (Homo sapiens); details: at 1 µM
[12] = biological target: T3, Testis-specific serine/threonine-protein kinase 1 (Homo sapiens) (UniProt Q9BXA7); details: at 0.1 µM
T3 sequence (whole entry): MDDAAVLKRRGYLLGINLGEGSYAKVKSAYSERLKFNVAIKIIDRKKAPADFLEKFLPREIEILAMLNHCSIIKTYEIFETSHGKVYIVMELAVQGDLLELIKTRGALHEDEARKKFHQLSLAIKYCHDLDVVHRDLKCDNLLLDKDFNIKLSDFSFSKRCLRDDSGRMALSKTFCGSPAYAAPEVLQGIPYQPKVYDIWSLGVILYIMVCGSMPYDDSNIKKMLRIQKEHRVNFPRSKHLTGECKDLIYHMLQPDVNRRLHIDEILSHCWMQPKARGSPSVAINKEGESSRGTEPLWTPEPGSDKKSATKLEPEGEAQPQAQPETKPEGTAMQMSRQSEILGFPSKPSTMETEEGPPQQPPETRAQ

[13] = biological target: T3, Testis-specific serine/threonine-protein kinase 1 (Homo sapiens); details: at 1 µM
[14] = biological target: T4, Testis-specific serine/threonine-protein kinase 2 (Homo sapiens) (UniProt Q96PF2); details: at 0.1 µM
T4 sequence (whole entry): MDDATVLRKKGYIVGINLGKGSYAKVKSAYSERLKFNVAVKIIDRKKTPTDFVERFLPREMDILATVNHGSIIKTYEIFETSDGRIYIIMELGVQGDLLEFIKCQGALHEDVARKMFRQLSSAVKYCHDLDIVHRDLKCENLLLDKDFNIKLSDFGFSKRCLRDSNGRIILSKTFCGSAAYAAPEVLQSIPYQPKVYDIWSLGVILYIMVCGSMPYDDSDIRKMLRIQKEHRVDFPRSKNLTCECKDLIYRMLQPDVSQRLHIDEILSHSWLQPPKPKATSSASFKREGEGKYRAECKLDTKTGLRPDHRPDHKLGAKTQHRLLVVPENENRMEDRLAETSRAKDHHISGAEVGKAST

[15] = biological target: T4, Testis-specific serine/threonine-protein kinase 2 (Homo sapiens); details: at 1 µM
[16] = biological target: Casein kinase I isoform alpha (Homo sapiens) (UniProt P48729); details: at 0.1 µM
Chain of Casein kinase I isoform alpha (Homo sapiens) (P48729 2-337 limits assumed): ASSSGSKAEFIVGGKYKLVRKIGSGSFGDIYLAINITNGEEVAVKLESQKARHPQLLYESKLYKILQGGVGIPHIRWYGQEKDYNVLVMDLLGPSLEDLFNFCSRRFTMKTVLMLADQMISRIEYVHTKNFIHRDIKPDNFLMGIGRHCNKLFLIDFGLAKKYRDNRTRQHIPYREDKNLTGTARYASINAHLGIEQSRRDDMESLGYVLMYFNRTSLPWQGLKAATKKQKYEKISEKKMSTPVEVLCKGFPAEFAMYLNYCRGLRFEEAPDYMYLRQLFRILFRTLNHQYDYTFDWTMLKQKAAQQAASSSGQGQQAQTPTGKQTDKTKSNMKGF

[17] = biological target: Casein kinase I isoform alpha (Homo sapiens) (UniProt P48729); details: at 1 µM
[18] = biological target: Casein kinase I isoform gamma-1 (Homo sapiens) (UniProt Q9HCP0); details: at 0.1 µM
Chain of Casein kinase I isoform gamma-1 (Homo sapiens) (Q9HCP0 whole entry, looked up, canonical isoform): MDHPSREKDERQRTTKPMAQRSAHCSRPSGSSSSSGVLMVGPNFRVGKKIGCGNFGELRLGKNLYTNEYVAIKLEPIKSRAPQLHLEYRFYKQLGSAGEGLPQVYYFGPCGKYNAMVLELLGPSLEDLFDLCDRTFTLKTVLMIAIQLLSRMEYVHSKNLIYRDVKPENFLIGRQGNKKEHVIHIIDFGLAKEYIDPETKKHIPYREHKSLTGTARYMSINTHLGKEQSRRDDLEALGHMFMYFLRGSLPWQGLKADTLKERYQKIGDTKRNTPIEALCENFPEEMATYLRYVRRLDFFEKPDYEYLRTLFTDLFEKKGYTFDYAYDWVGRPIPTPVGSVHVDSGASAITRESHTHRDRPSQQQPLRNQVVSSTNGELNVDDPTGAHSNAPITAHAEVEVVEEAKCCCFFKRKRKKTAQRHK

[19] = biological target: Casein kinase I isoform gamma-1 (Homo sapiens) (UniProt Q9HCP0); details: at 1 µM
[20] = biological target: Casein kinase I isoform gamma-2 (Homo sapiens) (UniProt P78368); details: at 0.1 µM;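 further: values are mean inhibition figures reported as part of the GSK PKIS dataset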
Chain of Casein kinase I isoform gamma-2 (Homo sapiens) (P78368 whole entry, looked up, canonical isoform): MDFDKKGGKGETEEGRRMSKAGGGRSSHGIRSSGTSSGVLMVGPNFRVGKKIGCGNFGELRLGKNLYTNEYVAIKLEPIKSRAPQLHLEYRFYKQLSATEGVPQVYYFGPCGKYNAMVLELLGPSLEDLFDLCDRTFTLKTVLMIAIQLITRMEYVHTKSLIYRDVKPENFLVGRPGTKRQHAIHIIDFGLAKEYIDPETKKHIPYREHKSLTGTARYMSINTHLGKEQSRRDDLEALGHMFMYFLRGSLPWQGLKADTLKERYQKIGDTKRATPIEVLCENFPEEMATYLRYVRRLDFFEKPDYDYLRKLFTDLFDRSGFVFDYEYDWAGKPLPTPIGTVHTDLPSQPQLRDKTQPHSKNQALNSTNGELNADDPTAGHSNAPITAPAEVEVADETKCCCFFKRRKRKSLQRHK

Chain of Serine/threonine-protein kinase pim-2 (Homo sapiens) (Q9P1W9 whole entry, looked up): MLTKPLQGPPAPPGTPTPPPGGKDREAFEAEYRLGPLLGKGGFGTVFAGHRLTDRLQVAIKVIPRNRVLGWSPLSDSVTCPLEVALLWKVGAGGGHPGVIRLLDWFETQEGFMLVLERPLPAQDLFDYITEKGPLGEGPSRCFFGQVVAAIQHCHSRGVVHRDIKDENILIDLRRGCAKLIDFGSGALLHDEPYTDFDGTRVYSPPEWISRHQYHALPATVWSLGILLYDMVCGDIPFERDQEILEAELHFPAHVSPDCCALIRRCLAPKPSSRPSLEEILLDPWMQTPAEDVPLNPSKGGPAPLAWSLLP

Row | Compound | inhibition [1] [%] | inhibition [2] [%] | inhibition [3] [%] | inhibition [4] [%] | inhibition [5] [%] | inhibition [6] [%] | inhibition [7] [%] | inhibition [8] [%] | inhibition [9] [%] | inhibition [10] [%] | inhibition [11] [%] | inhibition [12] [%] | inhibition [13] [%] | inhibition [14] [%] | inhibition [15] [%] | inhibition [16] [%] | inhibition [17] [%] | inhibition [18] [%] | inhibition [19] [%] | inhibition [20] [%]
1 | CCc1nccc2c1nc(-c1nonc1N)n2CC | 1.27 | -0.38 | -2.26 | -0.45 | -1.56 | 0.62 | 4.31 | -4.39 | 6.79 | 1.12 | 6.1 | 0.58 | 0.27 | -0.65 | -0.91 | 3.39 | 3.67 | 0.76 | 2.98 | 0.48
2 | NC(=O)c1ccc(Oc2nccc(-c3c(-c4ccc(F)cc4)ncn3C3CCNCC3)n2)cc1 | -0.49 | 0.26 | 1.82 | 3.51 | 2.54 | 4.73 | 11.3 | 7.22 | 3.63 | 3.9 | 4.3 | 4.45 | 5.29 | 2.52 | 2.46 | 5.63 | 30.3 | 5.2 | 9.98 | 5.16
3 | Cc1ccc(C(=O)NC2CCC2)cc1-c1ccc(C(=O)NCC2CC2)cc1 | -0.13 | -0.5 | 0.14 | 0.63 | -0.21 | 6.34 | 3.12 | 1.33 | 0.45 | 1.61 | 2.24 | 2.11 | 1.32 | 0.09 | -0.03 | 3.36 | 6.49 | 2.64 | 3.13 | 1.72
4 | COc1cc(Nc2ncc(-c3ccccc3)o2)cc(OC)c1OC | 1.06 | 0.31 | 1.87 | -0.54 | 0.01 | 0.98 | 27.4 | 3.12 | 30.6 | 2.26 | 13.7 | 0.03 | -0.04 | -1.14 | -1.3 | -0.72 | 1.29 | -1.4 | -0.76 | -1.34
5 | Fc1ccc(-c2ncn(CCCN3CCOCC3)c2-c2ccncc2)cc1 | 0.84 | -1.36 | -2.93 | -0.65 | -1.42 | -2.01 | 3.56 | -2.31 | 2.48 | 1.21 | 0.48 | -0.41 | -0.42 | -1.62 | -0.63 | 2.04 | 5.39 | 0.8 | 1.79 | 1.74
6 | COc1cc(Nc2ncc3c(C)nc(-c4cccc(C(F)(F)F)c4)n3n2)cc(OC)c1OC | 3.02 | 3.42 | 6.73 | 1.19 | 2.92 | 3.9 | 15.9 | 10.9 | 13.5 | 1.64 | 25.5 | 4.46 | 9.14 | 4.53 | 3.7 | 7.78 | 6.02 | 2.94 | 4.47 | 2.07
7 | COc1ccc(-c2ccc3c(NC(=O)C4CC4)n[nH]c3n2)cc1 | 0.38 | 0.42 | 0.61 | 1.05 | 2.54 | -0.67 | 4.73 | 2.86 | 6.15 | 2.33 | 0.62 | 2.89 | 4.85 | 0.65 | 4.63 | 6.34 | 0.42 | 1.84 | 2.17 | 1.99
8 | COc1cccc(/C=N/Nc2ncnc3c2cnn3-c2cccc(OC)c2)c1 | -0.53 | 0.38 | 0.16 | 0.99 | 1.08 | 5.07 | 8.61 | 5.87 | 6.63 | 3.28 | 1.31 | 3.46 | 3.86 | 2.47 | 1.38 | 3.37 | 6.05 | 2.82 | 3.51 | 3.16
9 | CS(=O)(=O)CCNCc1cc(-c2cc3c(Nc4ccc(OCc5cccc(F)c5)c(Cl)c4)ncnc3s2)cs1 | -0.99 | 0.08 | 2.3 | 2.2 | 1.6 | 7.53 | 7.6 | 7.98 | 0.61 | 5.03 | 4.88 | 4.02 | 4.37 | 2.22 | 2.42 | 6.3 | 8.73 | 3.81 | 4.73 | 3.23
10 | CN(C)c1ccc2c(c1)/C(=C/Nc1ccc(S(N)(=O)=O)cc1)C(=O)N2 | 1.18 | 0.39 | 0.56 | 0.23 | 0.46 | 3.94 | 14.7 | 5.24 | 18.2 | 6.65 | 49.7 | 2.84 | 9.92 | 0.44 | 1.25 | 1.06 | 2.88 | 1.12 | 1.57 | 1.13
11 | CCN(CC)Cc1ccc(Nc2nccc(-c3cnn4ncccc34)n2)cc1 | -0.59 | 6.38 | 37.2 | 1.44 | 2.13 | 2.61 | 24.1 | 10.8 | 47.2 | 5.04 | 12.3 | 5.5 | 26.5 | 0.81 | 2.16 | 15.2 | 54.3 | 2.36 | 6.01 | 1.79
12 | O=C(Nc1n[nH]c2nc(-c3ccco3)ccc12)C1CC1 | -0.06 | 0.6 | -0.35 | -0.19 | -1.25 | 4.89 | 3.71 | 0.98 | 3.32 | 1.19 | 2.8 | 1.99 | -0.53 | 0.63 | -1.49 | 0.06 | 3.38 | 0.09 | 1.22 | -0.26

— ChEMBL document CHEMBL1961873, “Compounds: GSK PKIS; Assays: Nanosyn kinase panel” (2012)
